The values that follow come from PubChem BioAssay AID651658 (Broad Institute, 2012).

The campaign covered roughly 340,000 compounds. About 5,100 (1.5%) were called active. The sample holds actives, similar compounds and a random draw of the others, so the mix is not that of the screen. Values without a mark were called inactive.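 Rule for the calls: active = mean Tm shift, scaled 0 neutral to 100 positive control, at about 1.3% or above, every replicate too (limit read from the data); inconclusive = no clear call, values can overlap the other calls; inactive = the rest.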

For the assay, the target named is Fibroblast growth factor 22 (Homo sapiens) (UniProt Q9HCT0). In words: FGF22 ligand-induced thermal stabilization – biophysical, thermal shift, single point, FGF22 synaptogenesis inhibitor project, primary screen (AID 651658). The note with it: recombinant FGF22 thermal shift, SYPRO orange fluorescence; at 9.99 µM; active compounds read high; percent of sucrose octasulfate shift, DMSO zero.
Sequence of Fibroblast growth factor 22 (Homo sapiens) (Q9HCT0 whole entry, looked up): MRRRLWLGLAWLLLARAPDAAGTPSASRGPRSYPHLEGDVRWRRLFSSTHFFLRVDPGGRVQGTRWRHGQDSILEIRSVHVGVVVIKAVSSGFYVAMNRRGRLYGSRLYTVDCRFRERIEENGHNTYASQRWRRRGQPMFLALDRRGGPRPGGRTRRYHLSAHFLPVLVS
Regarding `CCN(C(=O)CSc1nc2ccccc2n1CC)C1CCS(=O)(=O)C1` (stereo unspecified), the activity (Tm shift, normalised) is 0.234%.
For `Cc1ccc(C2=Nc3c(ccc4ccccc34)C(c3ccncc3)=NN2)cc1` the value was 44% (active); for `c1ccc2cc3[nH]c(CN4CCCCC4)nc3cc2c1`, -0.01%; for `COc1ccc(S(=O)(=O)N2CC[C@@H]3[C@H](CO)Nc4ccc(C#Cc5cccc(OC)c5)cc4[C@@H]32)cc1`, 0.013%.
For the molecule `O=C(OCc1cc(Cl)ccc1OC(F)F)c1cccnc1`, the activity (Tm shift, normalised) was 43.6% (active).
On to `COCC(=O)Nc1ccc2c(c1)OC[C@H](C)N(C(=O)COC)C[C@@H](C)[C@H](OC)CN(C)C2=O`, for which the activity (Tm shift, normalised) was 0.165%.
In the case of `COc1ccc(C[C@@H]2CCc3cnnn3COC[C@H](c3ccccc3)NC2=O)cc1` it was 0.006%; in that of `CC1CCCN(CC(O)COCc2ccccc2)C1` (stereo unspecified), 43.5% (active); in that of `Cc1cc(C)cc(N2C(=O)CSC2c2cccc([N+](=O)[O-])c2)c1` (stereo unspecified), -0.058%.
As to `CC(NC(=O)Nc1ccc2c(c1)OCO2)c1ccncc1` (stereo unspecified), the activity (Tm shift, normalised) was 0.039%.
`O=C(NN=C1CCC(=NNC(=O)c2cccnc2)CC1)c1cccnc1`: the activity (Tm shift, normalised) was -0.314%.
In the case of `CC1CN(C(=S)Nc2ccc(Br)cc2Cl)CC(C)O1` (stereo unspecified), the activity (Tm shift, normalised) is 0.064%.
On to `O=C1CN(C(=O)COC(=O)/C=C/c2ccc(F)cc2)c2ccccc2N1`, for which the activity (Tm shift, normalised) was 0.119%.
With `C/C=C/c1cnc2c(c1)C(=O)N([C@@H](C)CO)C[C@@H](C)[C@@H](CN(C)S(=O)(=O)c1ccccc1F)O2`, the activity (Tm shift, normalised) is 0.721%.
In the case of `CCN(CC(=O)Nc1cccc(S(N)(=O)=O)c1)Cc1nc2ccccc2c(=O)[nH]1`, the activity (Tm shift, normalised) is 42.3%.
For the molecule `CCNC(=O)c1cc2c(c(-c3cccc(C4=CCCC4)c3)n1)[C@H](CCO)N([S@@](=O)C(C)(C)C)C2`, the activity (Tm shift, normalised) was 0.297%.
For `C[C@H]1CN([C@@H](C)CO)S(=O)(=O)c2ccc(C3=CCCC3)cc2O[C@H]1CN(C)C(=O)Nc1ccc2c(c1)OCO2` the value was 1.26% (active); for `Clc1ccc(C[n+]2cc(-c3ccccc3)n3c2CCC3)cc1`, -0.249%; for `CC(=O)N1c2ccc(S(=O)(=O)N3CCCC(C(=O)NCc4ccc(Cl)cc4)C3)cc2CC1C` (stereo unspecified), 0.095%.
For `O=C(O)CCCCCCC(=O)NOCc1ccccc1` the value was -0.15%.
For `CCCN1C[C@@H](C)[C@@H](OC)CN(C)C(=O)c2cc(NC(=O)CC(F)(F)F)ccc2OC[C@H]1C`, the activity (Tm shift, normalised) was 0.002%.
As to `CN(C)C(CNC(=O)Cc1ccc([N+](=O)[O-])cc1)c1ccccc1` (stereo unspecified), the activity (Tm shift, normalised) is 42.9% (active).
Regarding `C[C@H]1CN([C@@H](C)CO)C(=O)Cc2cc(NS(=O)(=O)c3cn(C)cn3)ccc2O[C@@H]1CN(C)C(=O)Nc1ccc2c(c1)OCO2`, the activity (Tm shift, normalised) was -0.296%.
On to `COc1cc(OC)cc(-c2nc3ccccc3c(=O)n2NC(=O)c2cccnc2Cl)c1`, for which the activity (Tm shift, normalised) was 0.323%.
As to `O=C(NCC(F)(F)F)[C@H]1[C@H](CO)[C@H]2Cn3c(ccc(-c4ccncc4)c3=O)[C@H]2N1Cc1ccncc1`, the activity (Tm shift, normalised) was -0.221%.
In the case of `Cc1ccc(S(=O)(=O)Nc2ccc3c(c2)C(=O)N([C@H](C)CO)C[C@@H](C)[C@H](CN(C)S(=O)(=O)c2ccc(C)cc2)OCCCC[C@@H](C)O3)cc1` it was 31.1% (active); in that of `O=C(Nc1ccccc1Cl)NC1(C(=O)N2CCOCC2)CCCCC1`, -0.339%; in that of `O=C(Cc1ccccn1)NCC[C@H]1CC[C@H](NC(=O)Nc2ccc(F)cc2)[C@@H](CO)O1`, 0.059%.
Regarding `OC[C@@H]1[C@H](c2ccc(Br)cc2)[C@@H]2CN(Cc3ccccn3)CCCCN12`, the activity (Tm shift, normalised) was 0.488%.
Take `C[C@@H]1CN([C@@H](C)CO)C(=O)c2cc(NS(=O)(=O)c3cn(C)cn3)ccc2O[C@@H]1CN(C)C(=O)NC1CCCCC1`: the activity (Tm shift, normalised) is -0.419%.
Consider `COc1cccc(C(=O)NNS(=O)(=O)c2ccc(F)cc2)c1`, for which the activity (Tm shift, normalised) is 0.083%.
As for `CN1C(=O)CC(c2ccccc2)C1=O` (stereo unspecified), the activity (Tm shift, normalised) was 0.006%.
Consider `COCC(=O)N1CC[C@H]2[C@H](CO)Nc3ccc(-c4ccc(C(=O)N(C)C)cc4)cc3[C@H]21`, for which the activity (Tm shift, normalised) is -0.374%.
With `O=C(N[C@@H]1C=C[C@H](CC(=O)N2CCCCC2)O[C@H]1CO)c1cccc(F)c1`, the activity (Tm shift, normalised) was 2.12% (active).
Turning to `Cc1ccc(S(=O)(=O)NCC[C@H]2CC[C@H](NC(=O)c3ccccn3)[C@@H](CO)O2)cc1`, the activity (Tm shift, normalised) is -0.462%.
For `C[C@@H]1CN([C@H](C)CO)C(=O)c2cc(NS(=O)(=O)c3ccccc3)ccc2O[C@@H](C)CCCCO[C@H]1CN(C)S(=O)(=O)c1ccc(Cl)cc1` the value was -0.893%.
Turning to `O=C(C[C@@H]1C[C@@H]2c3cc(NC(=O)Nc4ccc(C(F)(F)F)cc4)ccc3O[C@@H]2[C@@H](CO)O1)NCCc1ccccc1`, the activity (Tm shift, normalised) was 0.083%.
As for `Cc1cccc(C)c1OCC(=O)NC(Cc1c[nH]c2ccccc12)C(=O)O` (stereo unspecified), the activity (Tm shift, normalised) was -0.152%.
With `N#C[C@@H]1[C@@H](c2ccccc2)[C@@H](CO)N1C(=O)Cc1ccccc1`, the activity (Tm shift, normalised) is -0.224%.
For `Cc1ccc(C(=O)C[n+]2cc(-c3ccccc3)n3c2CCCCC3)cc1`, the activity (Tm shift, normalised) was 44.4% (active).
Take `COc1ccccc1N(CC(=O)Nc1ccccc1C(=O)N1CCCC1)S(C)(=O)=O`: the activity (Tm shift, normalised) is 41.8%.
In the case of `COc1ccccc1NC(=O)CN(c1ccccc1OC)S(=O)(=O)c1ccccc1` it was -0.013%; in that of `C/C=C/c1ccccc1[C@@H]1[C@@H](CO)N(C(=O)CN2CCOCC2)[C@H]1C#N`, -0.302%.
In the case of `O=C(NCC[C@@H]1CC[C@H](NC(=O)C2CC2)[C@@H](CO)O1)c1cc(Cl)cc(Cl)c1` it was -0.053%.
For `C/C(COc1ccccc1)=N\NC(=O)c1nnn(-c2nonc2N)c1-c1ccc(C)cc1` the value was 43.2% (active); for `Cn1cc(C(=O)c2ccc(Cl)cc2Cl)cc1C(=O)NN`, -0.308%.
Regarding `Cn1nc(C(F)(F)F)c(-c2ccc(F)cc2)c1NC(=O)CSCC(=O)O`, the activity (Tm shift, normalised) is -0.085%.
Turning to `COC(=O)C1=C(C)N(C)C(=S)NC1c1ccccc1` (stereo unspecified), the activity (Tm shift, normalised) was 0.104%.
As for `CO[C@@H]1CN(C)C(=O)c2cc(NC(=O)C3CCCC3)ccc2OC[C@@H](C)N(C(=O)Nc2ccc(C(F)(F)F)cc2)C[C@H]1C`, the activity (Tm shift, normalised) is -0.774%.
With `O=C(CN1C(=O)NC2(CCCC2)C1=O)NCC1CCCO1` (stereo unspecified), the activity (Tm shift, normalised) is 43.3% (active).
With `CC(CNC(=O)Cn1cnc2c(OCc3ccccc3)ncnc21)c1ccccc1` (stereo unspecified), the activity (Tm shift, normalised) is -0.208%.
For the molecule `O=C(C[C@H]1CC[C@H](NC(=O)C2CCC2)[C@@H](CO)O1)NCCCN1CCOCC1`, the activity (Tm shift, normalised) was 0.216%.
As to `Cc1ccccc1OCC(O)CN1CCN(c2ccccn2)CC1` (stereo unspecified), the activity (Tm shift, normalised) was 44.2% (active).
For the molecule `Cc1cc(C)n(-c2ccc(C(=O)O)cc2[N+](=O)[O-])n1`, the activity (Tm shift, normalised) is 43.1% (active).
In the case of `C[C@H](CO)N1C[C@H](C)[C@H](CN(C)Cc2ccccc2)OCCCC[C@H](C)Oc2ccc(NC(=O)CCC(F)(F)F)cc2C1=O` it was -0.091%; in that of `Cc1ccc(S(=O)(=O)NCCC(=O)NCc2ccc(Cl)cc2)cc1C`, -0.011%; in that of `CCS(=O)(=O)N1Cc2cc(C(=O)N(C)C)nc(-c3cccc(-c4ccc(C#N)cc4)c3)c2[C@H]1CCO`, -0.41%.
For `C[C@@H]1CCCCO[C@@H](CN(C)Cc2ccc(C(=O)O)cc2)[C@@H](C)CN([C@@H](C)CO)C(=O)c2cc(NC(=O)Nc3ccc(C(F)(F)F)cc3)ccc2O1` the value was 10.4% (active); for `CC(C)c1cc(N=O)cc(C(C)C)c1O`, -0.097%.
In the case of `CN(c1ccc2nc3ccccc3c(=O)n2n1)C1CCCCC1` it was 43.9% (active); in that of `Cc1ccc(S(=O)(=O)Oc2ccc(/C=N/NC(=O)c3ccncc3)cc2)cc1`, 0.38%.
With `C/C(=N\Nc1nc(N2CCOCC2)nc(N2CCOCC2)n1)c1ccc([N+](=O)[O-])cc1`, the activity (Tm shift, normalised) is 0.46%.
For the molecule `CC(=NNC(=O)c1ccc2nc[nH]c2c1)c1ccc(Br)cc1`, the activity (Tm shift, normalised) was 0.573%.
Turning to `NS(=O)(=O)c1ccccc1NC(=O)c1c(O)c2ccccc2[nH]c1=O`, the activity (Tm shift, normalised) is 0.089%.
With `COc1cccc(CNC(=O)C[C@H]2CC[C@@H](NC(=O)C3CCC3)[C@@H](CO)O2)c1`, the activity (Tm shift, normalised) was -0.144%.
For `Cc1ccc(-c2ccc(/C=N/NC(=O)CN3CCOCC3)o2)cc1[N+](=O)[O-]`, the activity (Tm shift, normalised) is -0.102%.
For `COc1ccc(NC(=O)N(C)C[C@H]2Oc3cc(-c4ccncc4)ccc3S(=O)(=O)N([C@H](C)CO)C[C@H]2C)cc1` the value was 0.949%.
Regarding `COc1ccc(-c2ccc3c(n2)CCCN3S(=O)(=O)c2ccc(C)cc2)cc1`, the activity (Tm shift, normalised) is 48.4% (active).
Take `O=C(C[C@H]1C[C@@H]2c3cc(NS(=O)(=O)c4ccc(F)cc4)ccc3O[C@@H]2[C@@H](CO)O1)NCc1cccc(F)c1`: the activity (Tm shift, normalised) is -0.007%.
With `COc1ccc([Si](C)(C)[C@@H]2[C@@H](CCO)O[C@]3(C(=O)N(Cc4ccccc4)c4ccc(N5CCC5=O)cc43)[C@H]2C)cc1`, the activity (Tm shift, normalised) was 1.09%.
With `CCCNC(=O)Nc1ccc2c(c1)C(=O)N(C)C[C@H](OC)[C@@H](C)CN(C)[C@@H](C)CO2`, the activity (Tm shift, normalised) was -0.468%.
On to `CC(C)NC(=O)Nc1ccc2c(c1)C(=O)N([C@H](C)CO)C[C@@H](C)[C@@H](CN(C)S(=O)(=O)c1ccc(Cl)cc1)OCCCC[C@H](C)O2`, for which the activity (Tm shift, normalised) is -0.402%.
Regarding `COc1ccc(S(=O)(=O)N[C@H]2CC[C@H](CCn3cc(C(C)C)nn3)O[C@@H]2CO)cc1`, the activity (Tm shift, normalised) was 0.529%.
Regarding `COc1ccc(C(C(=O)NC(C)(C)C)N(Cc2ccc(F)cc2)C(=O)CCC(=O)Nc2cc(C)on2)cc1` (stereo unspecified), the activity (Tm shift, normalised) was -0.347%.
Consider `COc1ccc(S(=O)(=O)N2CCCCN3[C@H](CO)[C@H](c4ccc(C5=CCCCC5)cc4)[C@@H]3C2)cc1`, for which the activity (Tm shift, normalised) was -0.535%.
For the molecule `Cc1ccc(S(=O)(=O)N[C@@H]2CC[C@@H](CCn3cc(C4CC4)nn3)O[C@@H]2CO)cc1`, the activity (Tm shift, normalised) was -0.331%.
